Source: PubChem BioAssay (NCATS)
Inconclusive results are not listed. Entries that show only a call come without a potency. The source made the active and inactive calls. Calls follow the shape of the dose curve; as a rule, active = well fitted curve in the direction sought with a large enough effect; inconclusive = small, poorly fitted or top-dose-only effect, or another doubt; inactive = no such curve, though single readings can be large; an effect the other way counts as inactive or inconclusive.

Experiments:
[1] = Primary qHTS for inhibitors of nuclear receptor binding SET domain protein 2 (NSD2) in an isogenic RCH-ACV NSD2 p.E1099K mutant (9B) (AID 1645876); conditions: RCH-ACV NSD2 E1099K (9B) viability, CellTiter-Glo, 72 h; series mostly up to 44.9 µM; also: nearly all actives have a fitted effect of over 70% in size
[2] = Primary qHTS for inhibitors of nuclear receptor binding SET domain protein 2 (NSD2) in an RCH-ACV wild type WT cells (2C) (AID 1645877); conditions: RCH-ACV (leukaemia line) NSD2 WT (2C) viability, CellTiter-Glo, 72 h; series mostly up to 44.9 µM; also: nearly all actives have a fitted effect of over 70% in size
[3] = biological target: Rap guanine nucleotide exchange factor 3 (Homo sapiens) (UniProt O95398); test: Confirmatory qHTS for antagonist of cAMP-regulated guanine nucleotide exchange factor 3 (EPAC1) (AID 1645880); conditions: EPAC1 Rap1B-BODIPY-GDP exchange, fluorescence; series mostly up to 115 µM; also: nearly all actives have a fitted effect of over 55% in size
Sequence of Rap guanine nucleotide exchange factor 3 (Homo sapiens) (O95398 whole entry, looked up): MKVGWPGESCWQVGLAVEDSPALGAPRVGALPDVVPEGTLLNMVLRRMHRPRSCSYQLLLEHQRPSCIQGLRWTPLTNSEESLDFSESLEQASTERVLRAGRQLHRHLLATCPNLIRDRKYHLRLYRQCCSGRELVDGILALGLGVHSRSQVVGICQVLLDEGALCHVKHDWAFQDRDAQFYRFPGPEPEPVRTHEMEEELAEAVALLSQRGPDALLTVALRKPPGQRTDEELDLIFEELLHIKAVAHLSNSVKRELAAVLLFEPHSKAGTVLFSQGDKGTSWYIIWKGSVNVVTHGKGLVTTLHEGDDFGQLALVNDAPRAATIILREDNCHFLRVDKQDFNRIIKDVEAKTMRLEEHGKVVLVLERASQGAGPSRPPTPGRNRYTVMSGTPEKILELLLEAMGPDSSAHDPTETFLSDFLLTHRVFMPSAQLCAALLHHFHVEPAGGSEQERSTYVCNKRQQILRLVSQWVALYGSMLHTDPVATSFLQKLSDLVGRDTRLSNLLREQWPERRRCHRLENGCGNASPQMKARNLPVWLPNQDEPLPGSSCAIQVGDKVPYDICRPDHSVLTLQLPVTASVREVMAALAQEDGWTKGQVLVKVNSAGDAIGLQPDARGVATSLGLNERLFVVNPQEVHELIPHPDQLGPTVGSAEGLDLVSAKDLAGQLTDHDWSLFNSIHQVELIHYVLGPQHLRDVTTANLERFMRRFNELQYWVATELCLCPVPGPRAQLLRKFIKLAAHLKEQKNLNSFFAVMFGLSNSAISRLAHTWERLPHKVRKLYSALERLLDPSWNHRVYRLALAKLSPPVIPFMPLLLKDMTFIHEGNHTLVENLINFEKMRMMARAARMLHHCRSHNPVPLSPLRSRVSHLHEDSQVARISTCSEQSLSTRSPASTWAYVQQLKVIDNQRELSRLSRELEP
Summary of the method: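 Nucleotide exchange uses 100 nM EPAC1, 250 nM RAP1B-BODIPY-GDP and 50 uM GDP, with compounds in a concentration-titration series. After 5 min at room temperature, fluorescence (480 nm ex/540 nm em) is read every 5 min for 30 min. Data are normalized to control ATA and DMSO.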

[4] = biological target: Rap guanine nucleotide exchange factor 3 (Homo sapiens) (UniProt O95398); test: Confirmatory qHTS for agonist of cAMP-regulated guanine nucleotide exchange factor 3 (EPAC1) (AID 1645881); conditions: EPAC1 Rap1B BODIPY-GDP exchange fluorescence, 100% = cAMP control response; series mostly up to 154 µM;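 also: EPAC1 catalysed release of BODIPY-GDP from Rap1B seen as fluorescence loss; nearly all actives have a fitted effect of over 75% in size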
[5] = biological target: Rap guanine nucleotide exchange factor 4 (Homo sapiens) (UniProt Q8WZA2); test: Confirmatory qHTS for antagonist of cAMP-regulated guanine nucleotide exchange factor 4 (EPAC2) (AID 1645885); conditions: EPAC2 Rap1B-BODIPY-GDP exchange fluorescence, biochemical; series mostly up to 114 µM; also: nearly all actives have a fitted effect of over 25% in size
Sequence of Rap guanine nucleotide exchange factor 4 (Homo sapiens) (Q8WZA2 whole entry, looked up): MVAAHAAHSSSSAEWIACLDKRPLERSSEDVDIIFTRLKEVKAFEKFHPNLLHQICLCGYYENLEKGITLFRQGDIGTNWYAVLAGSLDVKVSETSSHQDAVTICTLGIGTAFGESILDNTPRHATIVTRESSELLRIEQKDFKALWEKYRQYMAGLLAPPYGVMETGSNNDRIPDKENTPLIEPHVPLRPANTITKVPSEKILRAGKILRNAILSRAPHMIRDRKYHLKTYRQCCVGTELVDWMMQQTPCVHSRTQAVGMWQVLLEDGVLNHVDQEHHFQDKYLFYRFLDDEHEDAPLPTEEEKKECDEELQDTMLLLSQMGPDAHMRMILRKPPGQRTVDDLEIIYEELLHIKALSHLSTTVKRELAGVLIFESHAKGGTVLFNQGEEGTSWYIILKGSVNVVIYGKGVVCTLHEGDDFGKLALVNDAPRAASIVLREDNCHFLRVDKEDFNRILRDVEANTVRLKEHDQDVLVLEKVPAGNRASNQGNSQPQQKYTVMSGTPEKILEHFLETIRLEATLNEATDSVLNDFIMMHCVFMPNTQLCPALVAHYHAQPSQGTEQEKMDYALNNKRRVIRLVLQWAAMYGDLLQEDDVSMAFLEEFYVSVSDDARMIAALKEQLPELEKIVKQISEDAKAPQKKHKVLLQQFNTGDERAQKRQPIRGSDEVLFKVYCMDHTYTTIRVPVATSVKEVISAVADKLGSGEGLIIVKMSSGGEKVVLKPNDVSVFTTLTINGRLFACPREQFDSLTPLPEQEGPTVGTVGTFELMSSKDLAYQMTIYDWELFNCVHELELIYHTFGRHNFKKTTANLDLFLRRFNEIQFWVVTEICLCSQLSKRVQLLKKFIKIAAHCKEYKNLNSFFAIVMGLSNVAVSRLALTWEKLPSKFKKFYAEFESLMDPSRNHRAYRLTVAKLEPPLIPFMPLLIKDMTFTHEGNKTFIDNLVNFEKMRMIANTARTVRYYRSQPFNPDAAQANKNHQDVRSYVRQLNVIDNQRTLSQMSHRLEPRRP

Row | SMILES | Potency [1] | Potency [2] | outcome [3] | outcome [4] | Potency [5]
1 | Nc1ccc(Cl)cc1 | inactive | inactive |  |  | 
2 | Cc1nc(-c2ccc(-c3ccc(C(=O)N4CCc5cc6c(cc54)C4(CCN(C)CC4)CO6)cc3)c(C)c2)no1 |  |  | inactive | inactive | inactive
